Holding throughout (assay): NCI-60 one-dose screen, 48 h (100 = growth as untreated, 0 = no growth, -100 = all killed)
Details in all cases: 10 µM unless noted

The test system of assay [1] is DU-145 prostate.
Assay [2] concerns K-562 leukemia.
The test system of assay [3] is MALME-3M melanoma.
For assay [4], the system named is MDA-MB-231 breast.
The test system of assay [5] is RXF 393 renal.
The test system of assay [6] is SF-268 CNS.
Assay [7] deals with SF-295 CNS.
Assay [8] concerns SF-539 CNS.
Assay [9] deals with M14 melanoma.
Assay [10] relates to UACC-257 melanoma.

The panel holds about 83,000 compounds, 20% with a hit somewhere; the sample as a whole holds those more often.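 Percent growth is the endpoint: 0 to 100 indicates growth inhibition (40 means 60% inhibition), 0 means no net growth, and negative values indicate cell death.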 Values without a mark were called inactive. Calls of active or inactive are those of the source. Rule for the calls: active = growth percent below 10; inactive = the rest.

In the case of `Nc1c(Br)cc(Br)cc1-c1n[nH]c(=O)[nH]c1=O`, the growth in [1] was 114%; in assay [2], 102%; in assay [3] it was 98.4%; in assay [4], 87.4%; in assay [5], 103%; in [6], 104%. Moreover, the growth was 98% in assay [7], 92.5% in assay [8] and 101% in assay [9].

As for `c1ccc(-c2nc(N3CCOCC3)c3c4c(sc3n2)CCCCCC4)nc1`, the growth in assay [1] was 76.1%; in assay [2], 32%; in assay [3] it was 58.4%; in assay [4] it was 63.4%; in [6] it was 74.1%; in [7] it was 6.04% (active). The values for the growth in assay [8] and in assay [9] were 77% and 59.2%, respectively.

Turning to `COc1ccc(C2OCC(C)(C)CO2)cc1OC`, the growth is 107% in [1]; 101% in [2]; 107% in [3]; 103% in assay [4]; 88% in assay [5]; 101% in assay [6]. In addition, the growth is 104% in assay [8], 87.5% in assay [10] and 113% in assay [9].

On to `COC(=O)[C@@H]1CCCN1C(=O)[C@@H]1CCCN1C(=O)[C@@H](Cc1c[nH]c2ccccc12)NC(=S)Nc1cc(C(F)(F)F)cc(C(F)(F)F)c1`, for which the growth was 80.5% in assay [1]; 15.4% in assay [2]; 60.4% in [3]; 53.2% in [4]; 47.5% in assay [5]; 58% in assay [6]. Further, the growth in [8] is 89.4%; in assay [10], 72.3%; in assay [9], 61.1%.

Regarding `CCCOC(=O)c1ccc2c(c1)[N+](=O)C(C(=O)c1ccccc1)=C(C(F)(F)F)[N+]2=O`, the growth in assay [1] is -97.2% (active); in [2], -74% (active); in assay [3], -73.7% (active); in assay [4], -90.4% (active); in assay [5] it was -93.2% (active); in assay [6], -81.4% (active). For the same molecule, the results for the growth in assay [8], in assay [10] and in assay [9] were -95% (active), -94.2% (active) and -70.3% (active), respectively.

As for `CCOC(=O)C1=C(C)N2C(=NC3=C(CCCC/C3=C\c3cc(OC)c(OC)c(OC)c3)C2c2cc(OC)c(OC)c(OC)c2)S1` (centres undefined), the growth in assay [1] was 86%; in assay [2] it was 31.2%; in [3], 51.8%; in assay [4] it was 71.9%; in assay [6], 80.6%; in [7], 56.5%. The figures for the growth in [8] and in assay [9] were 79.9% and 79%, respectively.

As for `C=CC(=O)N1CC2(CCC(n3nc(-c4ccc(Oc5ccccc5)cc4)c4c(N)ncnc43)CC2)C1`, the growth was -52.3% (active) in [1]; 3.48% (active) in assay [2]; -70.7% (active) in [3]; -31% (active) in assay [4]; -94.9% (active) in assay [5]; -81.1% (active) in assay [6]. Besides, the results for the growth in [7], in [8] and in assay [9] were -13.9% (active), -94.4% (active) and -79.7% (active), respectively.

Turning to `Oc1ccc(Cl)cc1CNc1nc2ccccc2[nH]1`, the growth is -50.6% (active) in assay [1]; -50.4% (active) in [2]; -56.4% (active) in [3]; -24.1% (active) in assay [4]; 51.7% in assay [5]; -39.7% (active) in [6]. For the same molecule, the growth in assay [8] is -50.9% (active); in assay [10] it was -63.4% (active); in assay [9], -49.1% (active).

On to `Nc1ccccc1-c1n[nH]c(=O)[nH]c1=O`, for which the growth was 121% in [1]; 107% in [2]; 106% in assay [3]; 113% in assay [4]; 114% in assay [6]; 79% in assay [7]. In addition, the growth in [8] was 101%; in assay [9], 99%.

As to `CC(C)OC1=C(Cl)C(=O)c2ccccc2C1=O`, the growth is 119% in assay [1]; 22.8% in [2]; 111% in assay [3]; 85.6% in assay [4]; 99.6% in [5]; 93.5% in [6]. The growth was 38.4% in assay [8], 89.6% in [10] and 97.8% in [9].

As to `O=c1[nH]c(=S)[nH]c(=O)n1Cc1cccc2ccccc12`, the growth was 116% in assay [1]; 90.1% in assay [2]; 97.3% in assay [3]; 106% in [4]; 107% in assay [6]; 77.4% in [7]. In addition, the growth in assay [8] is 103%; in [9], 104%.

Regarding `Brc1ccccc1Nc1ccc2nnc(-c3ccncc3)n2n1`, the growth in [1] is 113%; in [2] it was 46.9%; in assay [3], 99.7%; in assay [4], 108%; in [5], 101%; in assay [6], 99.4%. Also, the growth in assay [8] was 104%; in assay [10] it was 106%; in assay [9], 101%.

On to `CN1CCc2c(c3ccccc3c3ccccc23)C1`, for which the growth was 45.7% in [1]; 27.1% in assay [2]; 53.4% in assay [3]; 59.6% in assay [4]; 39.1% in assay [6]; 45.1% in [7]. Further, the growth in assay [8] was 50.8%; in assay [10], 37.6%; in assay [9] it was 56.2%.

In the case of `COCCOC1=C(Cl)C(=O)c2ccccc2C1=O`, the growth in assay [1] was 38.7%; in assay [2] it was 8.89% (active); in assay [3], 96.4%; in assay [4], 34.8%; in assay [5] it was 18.7%; in [6], 24.1%. Besides, the values for the growth in assay [8], in assay [10] and in assay [9] were -10.4% (active), -17.3% (active) and 40.1%, respectively.

With `C(=C\c1ccccc1)/CN1CCN(C(c2ccccc2)c2ccccc2)CC1`, the growth was 109% in [1]; 79.2% in assay [2]; 106% in assay [3]; 91.5% in assay [4]; 81% in [5]; 98.5% in assay [6]. In addition, the growth in assay [8] was 90.7%; in [10] it was 92.1%; in [9], 99.1%.

`CCOC(=O)C(CC(c1ccccc1)N1CCCCC1)[N+](=O)[O-]` (centres undefined): the growth in assay [1] was 94.4%; in assay [2] it was 69.5%; in [3], 62%; in [4], 86.6%; in assay [5], 100%; in assay [6], 93%. In addition, the growth was 89% in assay [10] and 82.5% in assay [9].

As to `O=C1C(OCCOc2ccccc2)=C(OCCOc2ccccc2)C(=O)c2ccccc21`, the growth in [1] is 56.7%; in assay [2] it was 66.4%; in [3], 54.7%; in assay [4], 70.5%; in assay [5], 79.4%; in assay [6], 77.2%. Further, the growth in assay [8] was 94.9%; in assay [10], 14.8%; in [9] it was 51.4%.

For `Cc1nc(NC(=O)COc2cccc(/C=C3\COc4ccccc4C3=O)c2)sc1C`, the growth is 63.1% in assay [1]; -65.2% (active) in assay [2]; -68.1% (active) in assay [3]; 0.962% (active) in [4]; -63.3% (active) in [6]; 25.3% in [7]. The growth in assay [8] is -63.9% (active); in [10], -49% (active); in assay [9], -79.4% (active).

Regarding `FC(F)(F)c1ccc2c(c1)n1cnnc1c1nncn21`, the growth is 118% in assay [1]; 100% in [2]; 106% in [3]; 104% in assay [4]; 104% in assay [5]; 117% in [6]. The growth in assay [7] is 89.2%; in [8], 114%; in [9], 114%.

In the case of `COc1cccc(Nc2nc(NCCO)c3ccccc3n2)c1`, the growth in assay [1] is 97%; in assay [2], 42.7%; in assay [3] it was 75.7%; in assay [4] it was 65.3%; in assay [5] it was 70.7%; in [6], 72.5%. Besides, the growth in assay [8] was 81.5%; in assay [10], 95.8%; in assay [9] it was 77.7%.

Regarding `Cc1ccc(N=c2nc3sc4c(C)ccc(C)c4n3c(N)c2C#N)cc1`, the growth was 105% in assay [1]; 88.6% in assay [2]; 125% in assay [3]; 93.9% in assay [4]; 124% in assay [5]; 92.6% in assay [6]. The growth in assay [7] was 91.1%; in assay [8], 99.1%; in [9] it was 102%.

For `CC(=O)Nc1ccccc1-c1n[nH]c(=O)[nH]c1=O`, the growth in assay [1] is 107%; in assay [2], 107%; in assay [3] it was 89.6%; in assay [4], 104%; in assay [5] it was 96.6%; in assay [6] it was 105%. In addition, the growth was 98.1% in [7], 91.3% in [8] and 92% in [9].

Take `CC[Si](CC)(CC)OC1[C@@H](O[Si](CC)(CC)CC)[C@@H](CNC(=O)NC)O[C@H]1n1cnc2c(NC(=O)Nc3ccccc3)ncnc21` (some centres undefined): the growth in assay [1] is 89.3%; in assay [2], 15.9%; in assay [3] it was 63.2%; in assay [4], 97.4%; in assay [5] it was 116%; in assay [6], 67.5%. Further, the growth in assay [7] was 59%; in assay [8], 99%; in [9], 99.9%.

For `COc1ccc(-n2c(SCc3cc(OC)c(OC)c(OC)c3)nc3ccc(C)cc3c2=O)c(OC)c1`, the growth is 4.58% (active) in [1]; 14.4% in assay [2]; 25.5% in assay [3]; 44.8% in assay [4]; 19.6% in assay [5]; 44.1% in assay [6]. The figures for the growth in [7], in assay [8] and in assay [9] were 6.35% (active), 20% and 11.2%, respectively.

`O=c1[nH]c(-c2ccccn2)nc2sc3c(c12)CCCCCC3`: the growth in assay [1] was 48.8%; in assay [2], 20.4%; in [3], 61.9%; in assay [4] it was 49.3%; in assay [5], 50.7%; in [6], 40.6%. Also, the growth in assay [7] is -6% (active); in assay [8] it was 61.7%; in [9], 46.1%.

For `N#CCCN1CCN(CCC#N)C1=S`, the growth in assay [1] is 110%; in assay [2] it was 109%; in assay [4], 99.6%; in assay [5], 124%; in assay [6] it was 99.4%; in [7], 93.3%. For the same molecule, the results for the growth in [8], in assay [10] and in assay [9] were 101%, 99.8% and 96.6%, respectively.

For `CNc1ccc(Br)cc1-c1n[nH]c(=O)[nH]c1=O`, the growth in assay [1] was 122%; in assay [2], 103%; in assay [3] it was 110%; in assay [4], 94.2%; in [6], 111%; in [7], 79.6%. In addition, the growth is 103% in [8] and 100% in assay [9].

Take `CS(=O)(=O)Nc1cccc(C(=O)NCc2ccc(N3CCOCC3)cc2)c1`: the growth in assay [1] was 103%; in assay [2] it was 92.4%; in assay [3] it was 111%; in assay [4] it was 121%; in assay [6] it was 97.9%; in assay [8], 103%. Besides, in assay [9], the growth was 99.2%.

On to `CCCCNNC(=O)c1ccc(Br)cc1`, for which the growth in assay [1] was 50.9%; in assay [2], 29.9%; in assay [4], 76.1%; in assay [5], 69.5%; in [6] it was 56.4%; in assay [7] it was 38.4%. Moreover, the growth in assay [8] is 61.4%; in assay [10], 16.3%; in assay [9] it was 42%.

For the molecule `COc1ccc(CSc2nc3cc(OC)c(OC)cc3c(=O)n2-c2ccc(Cl)cc2)cc1`, the growth in assay [1] was 109%; in [2] it was 93%; in assay [3] it was 107%; in [4], 99.9%; in assay [6], 101%; in assay [8] it was 95.9%. In assay [9], the growth is 106%.

As to `C=C(C)COC(=O)c1ccccc1C(=O)OCC1(C)CO1` (centres undefined), the growth in [1] is 104%; in assay [2], 110%; in [4] it was 103%; in [5] it was 117%; in assay [6] it was 93.6%; in assay [7] it was 91.9%. For the same molecule, the growth was 101% in assay [8], 101% in [10] and 96.5% in assay [9].

(Values after PubChem BioAssay (NCI).)
